Screening data: PubChem BioAssay, National Center for Advancing Translational Sciences (NCATS)
HP1b binding inh: HTS for Inhibitors of HP1-beta Chromodomain Interactions with Methylated Histone Tails; Chromobox protein homolog 1 (Homo sapiens), P83916; AlphaScreen HP1-beta / biotin-H3K9me3 peptide binding; Potency, µM (top dose mostly 114 µM), usual class: inhibitors; actives 0.56% (n = 390,000); AID 540317, 2011; also: nearly all actives have a fitted effect of over 70% in size
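AlphaScreen: HP1-beta (50 nM) preformed 30 min with biotin-H3(1-18)K9me3 peptide (50 nM) in PBS pH 7.4, 0.01% Tween-20. Compound added for 30 min at RT, then streptavidin donor/nickel chelate acceptor beads (10 ug/mL) for 30 min.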
L3MBTL1 inh: qHTS Assay for the Inhibitors of L3MBTL1. AID 485360, 2010. actives 0.66% (n = 230,000). Lethal(3)malignant brain tumor-like protein 1 (Homo sapiens), Q9Y468. Potency, µM (doses to about 57.1 µM), actives largely listed as inhibitors. AlphaScreen L3MBTL1–H3K9me1 peptide binding; also: nearly all actives have a fitted effect of over 60% in size
Target sequence (Q9Y468 whole entry, looked up): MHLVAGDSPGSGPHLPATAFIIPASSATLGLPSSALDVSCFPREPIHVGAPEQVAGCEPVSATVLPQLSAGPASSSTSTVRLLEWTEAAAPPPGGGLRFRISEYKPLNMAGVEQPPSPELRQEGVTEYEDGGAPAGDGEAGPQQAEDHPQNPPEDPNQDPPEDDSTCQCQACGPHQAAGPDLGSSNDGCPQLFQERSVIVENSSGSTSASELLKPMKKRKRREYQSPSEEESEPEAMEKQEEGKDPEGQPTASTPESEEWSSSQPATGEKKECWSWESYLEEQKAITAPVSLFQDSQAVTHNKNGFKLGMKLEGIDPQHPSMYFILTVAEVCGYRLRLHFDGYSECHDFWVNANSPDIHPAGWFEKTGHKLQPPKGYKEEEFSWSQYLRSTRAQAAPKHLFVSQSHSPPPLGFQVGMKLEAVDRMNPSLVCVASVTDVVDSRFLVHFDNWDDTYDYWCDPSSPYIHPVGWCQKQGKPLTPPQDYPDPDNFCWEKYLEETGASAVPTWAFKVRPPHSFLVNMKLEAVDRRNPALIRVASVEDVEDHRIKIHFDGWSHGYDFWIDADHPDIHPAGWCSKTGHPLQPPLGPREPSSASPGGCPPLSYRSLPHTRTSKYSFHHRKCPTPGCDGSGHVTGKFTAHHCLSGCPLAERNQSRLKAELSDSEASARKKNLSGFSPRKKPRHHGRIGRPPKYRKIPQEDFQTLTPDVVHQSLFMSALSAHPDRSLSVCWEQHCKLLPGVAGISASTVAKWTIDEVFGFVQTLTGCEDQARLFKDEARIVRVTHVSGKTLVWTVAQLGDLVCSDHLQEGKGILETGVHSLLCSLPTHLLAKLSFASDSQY
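Read-out is AlphaScreen signal from streptavidin donor and nickel chelate acceptor beads (10 ug/mL final each) bridging L3MBTL1 (50 nM) and biotinylated K9-monomethylated H3(1-15) peptide (75 nM), after 30 min compound exposure at room temperature.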
JMJD2A Tudor: qHTS Assay for Inhibitors of JMJD2A-Tudor Domain | Lysine-specific demethylase 4A (Homo sapiens), O75164 | AlphaScreen JMJD2A-Tudor / H3K4me3 peptide binding | Potency, µM (titrated, usually from 114 µM), most hits filed as inhibitors | actives 4.4% (n = 390,000); also: nearly all actives have a fitted effect of over 50% in size
BAZ2B block: qHTS Assay for Inhibitors of BAZ2B; Bromodomain adjacent to zinc finger domain protein 2B (Homo sapiens), Q9UIF8; AlphaScreen BAZ2B-H3K14Ac peptide displacement; Potency, µM (highest dose often 114 µM), usual class: inhibitors; actives 4.4% (n = 360,000); AID 504333, 2011; also: nearly all actives have a fitted effect of over 60% in size
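Protein-peptide AlphaScreen: BAZ2B 50 nM, b-H3K14Ac 50 nM, 1x PBS pH 7.4 + 0.01% Tween-20. Preincubation 30 min RT; cpd 30 min RT (top 110 uM); beads 20 min RT, light-protected.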
G9a block: qHTS Assay for Inhibitors of Histone Lysine Methyltransferase G9a. G9a H3K9 monomethylation, AlphaScreen, 2 h. Potency, µM (highest dose often 102 µM), most hits filed as inhibitors. actives 8.8% (n = 350,000). AID 504332, 2011; also: nearly all actives have a fitted effect of over 75% in size
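G9a (20 nM) was preincubated 15 min with compound, then reacted 2 h at room temperature with 500 nM biotin-H3K9 peptide and 20 µM SAM. Monomethyl-H3K9 detected by AlphaScreen using anti-H3K9me1 antibody.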
Sfp inh: qHTS Assay for Inhibitors of Bacillus subtilis Sfp phosphopantetheinyl transferase (PPTase). Potency, µM, actives largely listed as inhibitors. AID 1490, 2009. actives 3.5% (n = 310,000). Biochemical Sfp PPTase activity, qHTS. 4'-phosphopantetheinyl transferase ffp (Bacillus subtilis), Q9F4F7;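 also: the enzyme is Sfp with the accession as filed and its product quenches rhodamine fluorescence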
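Step 1, compound plus 15 nM Sfp-PPTase, 15 min, room temperature. Step 2, add rhodamine-CoA (5 uM) and BHQ-2-YbbR (12.5 uM). Step 3, read 525/598 nm fluorescence at 0 and 30 min.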
Large screens that a line does not name were inactive. The list is not random: actives were taken first. Their share in the collection is about 12%. Calls follow the shape of the dose curve; as a rule, active = well fitted curve in the direction sought with a large enough effect; inconclusive = small, poorly fitted or top-dose-only effect, or another doubt; inactive = no such curve, though single readings can be large; an effect the other way counts as inactive or inconclusive.

O=C(O)Cc1ccc(C(=O)c2ccccc2)s1	G9a block 18µM (no result: L3MBTL1 inh)
O=C(NCc1ccccn1)C1CCN(Cc2cccc(OCc3ccccc3)c2)CC1	HP1b binding inh inconclusive, JMJD2A Tudor 3.5µM, BAZ2B block inconclusive
COc1ccccc1NC(=O)CCc1nc2ccccc2s1	JMJD2A Tudor 20µM
N#CC1(NC(=O)COC(=O)c2ccccc2[N+](=O)[O-])CCCCC1	none (no result: Sfp inh)
COCCN(C(=O)CN1CCc2ccccc21)c1c(N)n(Cc2ccccc2)c(=O)[nH]c1=O	G9a block inconclusive (no result: Sfp inh)
O=C(CNC(=O)c1ccccc1)N[C@@H](C(=O)Nc1cc(C(F)(F)F)ccc1Cl)c1ccccc1	none (no result: HP1b binding inh, L3MBTL1 inh, BAZ2B block, G9a block, Sfp inh)
CN(C)C(=O)Nc1ccc(Oc2ccc(Cl)cc2)cc1	none (no result: HP1b binding inh, L3MBTL1 inh, JMJD2A Tudor, BAZ2B block, G9a block)
Cc1c(P(=S)(c2ccccc2)c2ccccc2)c2ccccc2n1C(=O)NCc1ccccc1	none (no result: HP1b binding inh, L3MBTL1 inh, BAZ2B block, G9a block, Sfp inh)
CNCCCCc1cnc(C)c2[nH]c3ccccc3c12	none (no result: HP1b binding inh, L3MBTL1 inh, JMJD2A Tudor, BAZ2B block, G9a block)
CCOc1ccc(S(=O)(=O)NCc2nc3cccnc3n2Cc2ccccc2OC)cc1	none (no result: L3MBTL1 inh, Sfp inh)
O=C(O)c1ccc(Nc2ncnc3c2cnn3Cc2ccccc2)cc1	HP1b binding inh inconclusive, JMJD2A Tudor 50µM, G9a block 32µM, Sfp inh inconclusive
CCN(CC)CCN1c2ccccc2Sc2ccc3ccccc3c21	JMJD2A Tudor inconclusive, BAZ2B block inconclusive, G9a block 50µM
COC(=O)/C=c1/s/c(=C(\C#N)C(=O)NCc2ccco2)n(-c2ccc(C)cc2)c1=O	G9a block inconclusive, Sfp inh 56.2µM
O=C(O)c1c(Sc2ccccc2)c2cc(Cl)ccc2n1Cc1ccc(Cl)cc1	none (no result: HP1b binding inh, L3MBTL1 inh, JMJD2A Tudor, BAZ2B block, G9a block)
Cc1ccc(S(=O)(=O)NCc2ccco2)cc1C(N)=O	JMJD2A Tudor 25.1µM
Cc1ccc(C(=O)NCCCNc2ccccc2[N+](=O)[O-])cc1	JMJD2A Tudor 89.1µM, BAZ2B block inconclusive, G9a block 56.2µM
CCOCc1nnc(NC(=O)CSc2ccccc2)s1	none
Cc1ccc(NC(=O)CCCc2nc3ccccc3c(=O)[nH]2)c(Cl)c1	none (no result: Sfp inh)
COc1ccc(C2=C(Nc3ccc(C)cc3C)c3ccccc3C2=O)cc1	JMJD2A Tudor 28.2µM, G9a block inconclusive (no result: L3MBTL1 inh, Sfp inh)
O=C(NNC1=NS(=O)(=O)c2ccccc21)c1ccc([N+](=O)[O-])cc1	G9a block 35µM (no result: L3MBTL1 inh)
CN1CCN(C(c2ccc(Cl)cc2)c2cc(Cl)c3cccnc3c2O)CC1 (configuration not stated)	HP1b binding inh inconclusive, JMJD2A Tudor 40µM, BAZ2B block 32µM, G9a block 2.5µM, Sfp inh 79µM (no result: L3MBTL1 inh)
CC1(C)CC(=O)C(Sc2ccccc2C(=O)O)=C(O)C1	L3MBTL1 inh inconclusive, JMJD2A Tudor 25µM, G9a block inconclusive
c1coc(CNC2C3CC4CC(C3)CC2C4)c1 (configuration not stated)	none (no result: L3MBTL1 inh)
N=c1n(CCN2CCCCC2)c2ccccc2n1CC(O)c1ccc(Cl)c(Cl)c1 (configuration not stated)	JMJD2A Tudor inconclusive, G9a block 17.8µM, Sfp inh inconclusive (no result: L3MBTL1 inh)
O=C(CCS(=O)(=O)c1ccc(Br)s1)Nc1ccccc1Br	G9a block 50µM
CCCCCCCc1c(C#N)c(N)[nH]c(=S)c1C#N	BAZ2B block inconclusive, G9a block inconclusive
Cn1cccc1C(=O)N1CCC2(CCCN(c3cccc(-c4ccccc4)c3)C2)CC1	none (no result: HP1b binding inh, L3MBTL1 inh, JMJD2A Tudor, BAZ2B block)
CC(C)Sc1nc(N2CCCC2)c2c(c1C#N)CC(C)(C)OC2	none
Cc1ccc(-n2c(O)c(/C=N/c3ncn[nH]3)c3ccccc3c2=O)cc1	BAZ2B block inconclusive
Cc1cccc(C)c1-n1ncc(C(=O)O)c1C1CCN(C(=O)OC(C)(C)C)CC1	none (no result: L3MBTL1 inh, Sfp inh)
COc1ccc(CCNC(=O)C23CN(Cc4ccccc4)CC2C(c2cccc([N+](=O)[O-])c2)=NO3)cc1 (configuration not stated)	JMJD2A Tudor inconclusive, G9a block inconclusive
Cc1ccc(C(=O)Nc2ncccc2O)o1	JMJD2A Tudor 3.5µM, BAZ2B block inconclusive (no result: Sfp inh)
